From PubChem BioAssay (NCATS)
Where “and” joins values, the source holds several entries; their conditions need not be identical. Identical values can stand only once. Records with an inconclusive call do not appear.

Test: qHTS Assay for Lipid Storage Modulators (AID 1519)
Details: Drosophila S3 cells, BODIPY lipid droplet/cell ratio, laser cytometry; measured here: lipid channel max response; cells loaded with oleic acid
Method in brief: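 Cells seeded at 5,000 per well were treated with compounds over a concentration series and loaded with oleic acid (400 uM, as added). Lipid droplet fluorescence (488 nm excitation, 500-530 nm channel) was read by laser-scanning cytometry and normalized to 20 uM Triacsin C.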

Structure (SMILES)	max response
COc1cc(CC(=O)O)ccc1O	57.3%
NC(Cc1cccc(-c2ccccc2CP(=O)(O)O)c1)C(=O)O (configuration not stated)	44.8%
Cn1c(=O)c2[nH]c(C3CCCC3)nc2n(C)c1=O	26.8% and -11.4%
O=c1[nH]c(=O)c2nc3ccccc3nc2[nH]1	-9.17%
NOCC(=O)O	0.0357%
NC(N)=NC(N)=Nc1ccccc1	10.2% and 16.5%
CC1CCN(CC[C@H]2CCCN2S(=O)(=O)c2cccc(O)c2)CC1	15.3% and -11.1%
CC(C)NCC(O)COc1ccc(CC(N)=O)cc1 (configuration not stated)	-32.6%
N[C@H](C(=O)O)[C@H](O)C(=O)O	-6.36%
NC1C=CC=C(C(=O)O)C1 (configuration not stated)	-17.7%
NCCC1CCCC(CCN)N1 (configuration not stated)	-17.4%
CN(C)CCC(c1ccc(Br)cc1)c1ccccn1 (configuration not stated)	17.8%
NC(N)=NC(N)=Nc1cccc(Cl)c1	18.7% and -27.9%
CC(=O)O[C@H]1CC2(C)[C@@H](C[C@@H](O)[C@H]3[C@@]4(C)CC[C@@H](O)[C@@H](C)[C@@H]4CC[C@@]32C)C1=C(CCC=C(C)C)C(=O)O (some centres not stated)	-5.43%
CCN(CC)CCCCCCCCOC(=O)c1cc(OC)c(OC)c(OC)c1	11.3%
COc1ccccc1N1CCN(CCCCNC(=O)c2ccc3ccccc3c2)CC1	1.88%
C[C@H](O)C(=O)C1=Nc2c(nc(N)[nH]c2=O)NC1	8.64%
c1ccc(CN2CCC3(CCCc4ccccc43)CC2)cc1	-39.4%
O=C(O)c1ccccc1Nc1ccccc1	11.5% and -17.1%

Structure (SMILES)	max response
NC(N)=[N+]1CCc2ccccc2C1	-12.8%
CC(N)=NCCCC[C@@H](N)C(=O)O	2.75%
O=C(O)C1=CCCN(CCON=C(c2ccccc2)c2ccccc2)C1	-9.11% and 11.8%
COc1cc(C(O)CO)ccc1O (configuration not stated)	-49.3%
COc1ccccc1N1CCN(CCCNc2c(C)c(=O)n(C)c(=O)n2C)CC1	37.3%
CN[C@H](CC(=O)O)C(=O)O	14.4%
CSC(N)=NCCC[C@H](N)C(=O)O	26.3%
CN1CCN(c2nc3cc(C(F)(F)F)ccc3n3cccc23)CC1	20.6%
CCCC[C@@]1(C2CCCC2)Cc2cc(OCC(=O)O)c(Cl)c(Cl)c2C1=O	-27%
COc1cc(/C=C(\C#N)C(=O)c2ccc(O)c(O)c2)cc(I)c1O	26.2%
O=C(O)/C(=C/c1c(C(=O)O)[nH]c2cc(Cl)cc(Cl)c12)c1ccccc1	-9.3%
NC1(C(=O)O)CCc2cc(C(=O)O)ccc21 (configuration not stated)	-22%
CN1CCC2(CCN3CCc4c(oc5ccccc45)C3C2)N(C)C1=O (configuration not stated)	48%
CC(=O)NCCc1c[nH]c2ccc(O)cc12	28.6%
Cc1cc2c(cc1Cl)N(C(=O)Nc1ccnc3ccccc13)CC2	64%
Cc1cccc(C)c1OCC(N)C(C)C (configuration not stated)	59.8%
O=C(O)c1cccnc1C(=O)O	12.5%
Nc1nc2[nH]c(=O)cnc2c(=O)[nH]1	55.1%
